# Laboratory results from PubChem BioAssay AID794 (The Scripps Research Institute Molecular Screening Center, 2007).
# The list shows a part of the results. The source made the active and inactive calls. Cut-off read from the data, not from the text of the source: active = inhibition above about 19%; inactive = the rest.
# Target: Focal adhesion kinase 1 (Homo sapiens) (UniProt Q05397)
# Experiment: FAK kinase inhibitors, retest, confirmation, biochemical (AID 794)
# Settings: FAK kinase biochemical inhibition assay; at 7 µM; stronger effect = higher value
# Focal adhesion kinase 1 (Homo sapiens), sequence (Q05397 whole entry, looked up): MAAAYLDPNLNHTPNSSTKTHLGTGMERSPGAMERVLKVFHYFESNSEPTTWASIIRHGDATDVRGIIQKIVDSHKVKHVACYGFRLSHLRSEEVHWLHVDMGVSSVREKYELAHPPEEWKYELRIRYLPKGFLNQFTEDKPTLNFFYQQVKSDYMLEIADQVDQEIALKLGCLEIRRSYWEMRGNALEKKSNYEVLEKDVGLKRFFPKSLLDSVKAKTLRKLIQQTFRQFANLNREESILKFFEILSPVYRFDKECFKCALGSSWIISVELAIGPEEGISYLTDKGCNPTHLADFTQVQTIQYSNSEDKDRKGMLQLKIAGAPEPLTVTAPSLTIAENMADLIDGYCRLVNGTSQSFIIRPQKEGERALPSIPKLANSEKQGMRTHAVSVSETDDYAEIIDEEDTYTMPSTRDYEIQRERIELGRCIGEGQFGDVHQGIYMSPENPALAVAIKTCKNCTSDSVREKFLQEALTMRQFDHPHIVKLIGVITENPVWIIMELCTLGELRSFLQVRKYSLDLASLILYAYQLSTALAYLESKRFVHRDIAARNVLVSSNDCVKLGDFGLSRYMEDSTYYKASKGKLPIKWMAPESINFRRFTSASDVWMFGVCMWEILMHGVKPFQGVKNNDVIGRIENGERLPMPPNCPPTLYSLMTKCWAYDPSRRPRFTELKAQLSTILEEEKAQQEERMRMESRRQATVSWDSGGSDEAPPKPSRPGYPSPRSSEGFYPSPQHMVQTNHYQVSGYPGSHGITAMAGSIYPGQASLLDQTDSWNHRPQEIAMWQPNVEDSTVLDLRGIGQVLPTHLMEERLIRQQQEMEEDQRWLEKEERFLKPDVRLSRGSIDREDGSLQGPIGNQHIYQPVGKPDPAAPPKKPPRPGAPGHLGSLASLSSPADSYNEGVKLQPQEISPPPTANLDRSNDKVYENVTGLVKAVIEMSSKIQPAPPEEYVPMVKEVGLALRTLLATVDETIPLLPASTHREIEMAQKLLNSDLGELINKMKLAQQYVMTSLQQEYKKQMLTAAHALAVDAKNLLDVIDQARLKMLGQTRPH
row,Compound,inhibition
1,O=[N+]([O-])c1ccc(C=Nc2ccc(Cl)cc2Cl)s1,2.19% (inactive)
2,COCCn1c(C)cc(C(=O)CSc2ncnc3sc4c(c23)CCC4)c1C,4.05% (inactive)
3,Cc1ccc(-n2nc3ccc(NC(=O)/C=C/c4ccco4)cc3n2)cc1C,5.82% (inactive)
4,Cc1ccc(-c2nn(C(C)(C)C)c3ncnc(N)c23)cc1,15.6% (inactive)
5,COc1ccc(NC(=O)ON=C2c3ccccc3-c3ccccc32)cc1,6.77% (inactive)
6,CC(=NCc1ccco1)C1=C(O)c2ccccc2C1=O,15.2% (inactive)
7,O=[N+]([O-])c1ccc(Oc2ccc(F)cc2Br)c2ccncc12,6.15% (inactive)
8,CCc1ccc2nc3sc(C(=O)Nc4nnc(CC)s4)c(N)c3cc2c1,16.1% (inactive)
9,Cc1cc2cc3c(N)[nH]nc3nc2cc1C,20.5% (active)
10,Fc1ccc(-c2ccc(-c3nn4c(-c5ccco5)nnc4s3)o2)cc1,5.37% (inactive)
11,Cn1cccc1C(=O)Nc1nccs1,7.79% (inactive)
12,Cc1cccn2c(=O)c3cc(C(=O)N4COCC4(C)C)n(C)c3nc12,6.3% (inactive)
13,COC(=O)c1c(NC(=O)CSc2nncs2)sc2c1CCCCC2,10.8% (inactive)
14,CCCOc1ccc(NC(=O)C2CCCNC2=O)cc1 (configuration not stated),-2.48% (inactive)
15,COc1cc(N=Cc2c(O)[nH]c3ccccc23)cc(OC)c1OC,56.3% (active)
16,Cn1c(CCN2CCCCCC2)nc2cc(NC(=O)Nc3ccccc3)ccc21,7.82% (inactive)
17,CCN(CC)S(=O)(=O)c1ccc2c3c(cccc13)C(=O)S2,14.7% (inactive)
